Measured values: PubChem BioAssay (NCATS)
Records with an inconclusive call do not appear. Active and inactive are the calls of the source. Unless noted, calls follow the shape of the dose curve; as a rule, active = well fitted cell-killing curve with a large enough effect; inconclusive = small, poorly fitted or top-dose-only effect; inactive = flat fitted curve, though single readings scatter.

Legend:
[1] = Cell Viability - LYMP2-025 (AID 976);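 also: series mostly up to about 92 µM; plate controls were DMSO only for no effect and tetraoctylammonium bromide control for full effect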
Summary of the method: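 Cytotoxicity read as loss of intracellular ATP (luciferase luminescence) after 24 h compound treatment at 37 C. Uses LYMP2-025 lymphoblastoid cells in 1536-well format; Hill-equation modelling gives AC50; tetraoctylammonium bromide as positive control.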

[2] = Cell Viability - LYMP2-002 (AID 977);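 also: series mostly up to about 92 µM; plate controls were DMSO only for no effect and 92 µM tetraoctylammonium bromide for full effect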
Summary of the method: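 Human lymphoblastoid cells (2500/well) in complete medium were preincubated 5 hr at 37 C, then exposed to compounds for 24 hr at 37 C. Intracellular ATP was read by CellTiter-Glo luminescence; AC50 came from Hill-equation concentration-response fits.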

[3] = Cell Viability - LYMP2-007 (AID 979);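 also: cells exposed to compound for 24 h before reading; 0% = DMSO only and the negative end = 92 µM tetraoctylammonium bromide; nearly all actives have a fitted effect of over 60% in size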
Summary of the method: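 AC50 values come from Hill-equation fits of luminescent intracellular ATP (CellTiter-Glo, 30 min, room temperature) following 24 h compound exposure at 37 C. Cells: LYMP2-007 lymphoblastoid line, 2500 per well, in complete culture medium.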

[4] = Cell Viability - LYMP2-008 (AID 980); also: % is scaled to controls: 0 for no effect and ±100 for the full control effect; nearly all actives have a fitted effect of over 60% in size
Summary of the method: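 Cytotoxicity determined from ATP-dependent luciferase luminescence (CellTiter-Glo) following 24 h compound exposure of human lymphoblastoid LYMP2-008 cells at 37 C. Concentration-response data fitted to the Hill equation to give AC50.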

[5] = Cell Viability - LYMP2-010 (AID 981); also: % is scaled to controls: 0 for no effect and ±100 for the full control effect; nearly all actives have a fitted effect of over 55% in size
Summary of the method: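 CellTiter-Glo ATP luminescence measured cytotoxicity after 24 h compound exposure at 37 C. LYMP2-010 cells were seeded at 2500/well, with tetraoctylammonium bromide as control; concentration-response curves gave AC50 values by the Hill equation.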

[6] = Cell Viability - LYMP2-012 (AID 982);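 also: cellular ATP by luciferase luminescence where a drop means cytotoxicity; cells exposed to compound for one day before reading; 0% = DMSO only and full loss = 92 µM tetraoctylammonium bromide; nearly all actives have a fitted effect of over 55% in size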
[7] = Cell Viability - LYMP2-014 (AID 983);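 also: series mostly up to about 92 µM; plate controls were DMSO only for no effect and 92 µM tetraoctylammonium bromide for full effect; nearly all actives have a fitted effect of over 50% in size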
Summary of the method: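 Intracellular ATP loss, read by luciferase luminescence, measures acute cytotoxicity after 24 h compound exposure of lymphoblastoid LYMP2-014 cells (2500/well, 37 C). Concentration-response data fitted to the Hill equation for AC50.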

[8] = Cell Viability - LYMP2-016 (AID 984); also: % is scaled to controls: 0 for no effect and ±100 for the full control effect; nearly all actives have a fitted effect of over 55% in size
Summary of the method: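 Cells were seeded at 2500 per well and rested 5 hr before a 24 hr compound exposure at 37 C. Viability was then gauged as cellular ATP by luciferase luminescence, with AC50 values fitted to the Hill equation.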

[9] = Cell Viability - LYMP2-020 (AID 986);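 also: series mostly up to about 92 µM; plate controls were DMSO only for no effect and tetraoctylammonium bromide at 92 µM for full effect; nearly all actives have a fitted effect of over 55% in size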
Summary of the method: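 Cytotoxicity in qHTS format: luminescent ATP readout from CellTiter-Glo after 24 h compound exposure at 37 C in complete medium. LYMP2-020 lymphoblastoid cells were seeded at 2500/well; concentration-response data fitted to the Hill equation for AC50.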

[10] = Cell Viability - LYMP2-024 (AID 988);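 also: plate controls were DMSO only for no effect and 92 µM tetraoctylammonium bromide for full effect; nearly all actives have a fitted effect of over 60% in size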
Summary of the method: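 Cytotoxicity was taken as a decrease in ATP (CellTiter-Glo luminescence) after 24 hr compound exposure at 37 C of LYMP2-024 lymphoblastoid cells, 2500 cells/well. Concentration-response data were fitted to the Hill equation to give AC50.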

[11] = Cell Viability - LYMP2-026 (AID 989); also: % is scaled to controls: 0 for no effect and ±100 for the full control effect; nearly all actives have a fitted effect of over 50% in size
Summary of the method: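 Cytotoxicity read as ATP-dependent luminescence (CellTiter-Glo, 30 min room temperature) after 24 h compound treatment at 37 C. LYMP2-026 lymphoblastoid line seeded at 2500 cells/well; AC50 derived by standard Hill equation.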

[12] = Cell Viability - LYMP1-002 - Assay at 24 hr (AID 993); also: % is scaled to controls: 0 for no effect and ±100 for the full control effect
Summary of the method: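 qHTS cytotoxicity at 24 h: CellTiter-Glo ATP luminescence in lymphoblastoid line LYMP1-002 incubated with compound at 37 °C. Concentration-response modeled with the Hill equation for AC50; tetraoctylammonium bromide served as positive control.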

[13] = Cell Viability - LYMP1-002 - Assay at 40 hr (AID 994);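 also: 0% = DMSO only and full inhibition = 92 µM tetraoctylammonium bromide; nearly all actives have a fitted effect of over 60% in size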
Summary of the method: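 Cytotoxicity was read as loss of cellular ATP (CellTiter-Glo luminescence) after 40 hr compound exposure at 37 C of 2500 LYMP1-002 lymphoblastoid cells per well. Concentration-response data were fitted with the standard Hill equation to give AC50.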

[14] = qHTS Assay for Identification of Small Molecule Inducers of Hypoxia Response (AID 2120; active = well fitted curve in the direction sought with a large enough effect in the signal ratio, with a control signal flat, not every such curve was filed as active; the % refers to the signal ratio; also: 0% is about no effect)
Summary of the method: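 Reporter induction read as the CCF4 blue/green (460nm/530nm) emission ratio after 2.5 h dye loading at room temperature. ME-180 HRE-beta-lactamase cells received titrated compounds for 17 h at 37 degrees Celsius; AC50 values derived.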

[15] = target: Estrogen receptor (Homo sapiens) (UniProt P03372); test: qHTS assay for small molecule antagonists of estrogen receptor alpha signaling (AID 588513; active = well fitted curve in the direction sought with a large enough effect in the signal ratio, with a control signal flat, not every such curve was filed as active; the % refers to the signal ratio; also: % is scaled to controls: 0 for no effect and ±100 for the full control effect)
Summary of the method: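 Fluorescence from CCF4 substrate after 2 h at room temperature gave reporter activity; cells had been exposed to compound and 0.5nM 17-beta-estradiol for 18 h at 37 C. Hill-equation fitting yielded IC50 and maximal response.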

[16] = target: Estrogen receptor (Homo sapiens) (UniProt P03372); test: qHTS assay for small molecule agonists of estrogen receptor alpha signaling (AID 588514; calls by dose curve;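 also: 0% = vehicle only and 100% = reference agonist; nearly all actives have a fitted effect of over 70% in size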)
Summary of the method: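 EC50 and efficacy came from Hill fits of beta-lactamase reporter signal (CCF4 dye, 2 h at room temperature) scaled between DMSO and 20 nM 17-beta-estradiol. Agonist mode: HEK293 ER-alpha-UAS-bla cells in charcoal/dextran-stripped serum medium, 18 h compound exposure at 37 C.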

[17] = Cell Viability - LYMP2-006 (AID 978)
Summary of the method: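 Cells are seeded at 2500 per well and rested 5 hr at 37 C. Compounds are added across a concentration series for 24 hr at 37 C, after which ATP is quantified by luciferase luminescence.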

[18] = Cell Viability - LYMP2-018 (AID 985);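 also: plate controls were DMSO only for no effect and tetraoctylammonium bromide at 92 µM for full effect; nearly all actives have a fitted effect of over 50% in size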
Summary of the method: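 Viability read as CellTiter-Glo luminescence (cellular ATP) after 24 hr compound exposure at 37 C of 2500 LYMP2-018 lymphoblastoid cells/well, pre-plated 5 hr. Hill-equation modelling gave AC50.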

[19] = Cell Viability - LYMP2-022 (AID 987)
Summary of the method: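 Cytotoxicity read as decreased cellular ATP (CellTiter-Glo luminescence, 30 min room temperature) after 24 hours compound exposure of 2500 lymphoblastoid LYMP2-022 cells/well at 37 C. Concentration-response data fitted with standard Hill equation for AC50.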

[20] = target: Androgen receptor (Homo sapiens) (UniProt P10275); test: qHTS assay for small molecule agonists of androgen receptor signaling (AID 588515; active = well fitted curve in the direction sought with a large enough effect in the signal ratio, with a control signal flat; the % refers to the signal ratio; also: % is scaled to controls: 0 for no effect and ±100 for the full control effect); conditions: AR-UAS-bla HEK293, beta-lactamase ratio, agonist 16 h; active compounds read high
Summary of the method: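 Stimulation of an AR-responsive β-lactamase reporter in GripTite HEK293 cells was measured after 16 h compound exposure at 37 °C, via CCF4 fluorescence after 2 h RT. EC50 from Hill fits, normalized to R1881 at 30 nM.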

Sequence of Estrogen receptor (Homo sapiens) (P03372 whole entry, looked up): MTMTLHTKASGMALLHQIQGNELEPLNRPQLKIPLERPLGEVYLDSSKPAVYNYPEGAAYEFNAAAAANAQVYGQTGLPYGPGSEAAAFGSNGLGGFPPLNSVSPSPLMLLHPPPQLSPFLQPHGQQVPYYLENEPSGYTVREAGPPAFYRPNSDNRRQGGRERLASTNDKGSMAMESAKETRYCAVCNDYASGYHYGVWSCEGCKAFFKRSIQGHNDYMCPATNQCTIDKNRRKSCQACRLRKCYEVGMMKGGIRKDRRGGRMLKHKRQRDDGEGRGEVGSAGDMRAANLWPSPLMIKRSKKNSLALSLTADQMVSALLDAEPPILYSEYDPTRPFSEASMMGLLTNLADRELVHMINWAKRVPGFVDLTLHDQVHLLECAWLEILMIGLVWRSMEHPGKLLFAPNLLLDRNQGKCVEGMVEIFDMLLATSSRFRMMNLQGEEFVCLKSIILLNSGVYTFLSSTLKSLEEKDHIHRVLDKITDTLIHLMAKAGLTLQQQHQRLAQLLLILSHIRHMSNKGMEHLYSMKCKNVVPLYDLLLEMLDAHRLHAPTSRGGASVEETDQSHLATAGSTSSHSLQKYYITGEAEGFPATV
Sequence of Androgen receptor (Homo sapiens) (P10275 whole entry, looked up): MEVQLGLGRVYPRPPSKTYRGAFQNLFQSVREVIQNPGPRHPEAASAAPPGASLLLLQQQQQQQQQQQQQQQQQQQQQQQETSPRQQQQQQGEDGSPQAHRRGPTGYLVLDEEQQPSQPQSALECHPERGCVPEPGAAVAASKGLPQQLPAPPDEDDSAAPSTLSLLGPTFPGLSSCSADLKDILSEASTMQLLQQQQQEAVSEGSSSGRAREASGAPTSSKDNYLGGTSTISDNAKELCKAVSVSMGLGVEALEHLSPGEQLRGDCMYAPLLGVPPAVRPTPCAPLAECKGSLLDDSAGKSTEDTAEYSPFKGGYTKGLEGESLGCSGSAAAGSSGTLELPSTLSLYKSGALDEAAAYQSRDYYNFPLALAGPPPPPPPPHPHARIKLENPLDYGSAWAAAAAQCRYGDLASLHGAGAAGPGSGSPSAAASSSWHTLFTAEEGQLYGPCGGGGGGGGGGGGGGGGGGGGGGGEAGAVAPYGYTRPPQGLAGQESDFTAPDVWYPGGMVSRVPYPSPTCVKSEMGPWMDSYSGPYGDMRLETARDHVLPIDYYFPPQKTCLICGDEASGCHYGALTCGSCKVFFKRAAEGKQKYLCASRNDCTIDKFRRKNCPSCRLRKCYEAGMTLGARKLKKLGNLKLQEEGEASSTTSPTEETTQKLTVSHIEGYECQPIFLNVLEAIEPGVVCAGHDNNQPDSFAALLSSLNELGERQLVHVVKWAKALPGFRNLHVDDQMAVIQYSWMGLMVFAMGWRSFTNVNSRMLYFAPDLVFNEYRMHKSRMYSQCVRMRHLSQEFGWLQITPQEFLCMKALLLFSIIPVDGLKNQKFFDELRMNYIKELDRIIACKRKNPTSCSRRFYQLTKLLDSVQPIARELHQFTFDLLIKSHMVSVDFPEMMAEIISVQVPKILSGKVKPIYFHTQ

CC(C)=CCl
inactive: Potency [1] | Potency [2] | Potency [3] | Potency [4] | Potency [5] | Potency [6] | Potency [7] | Potency [8] | Potency [9] | Potency [10] | outcome [11] | Potency [12] | Potency [13] | outcome [14] | outcome [15] | Potency [16]

Fc1ccccc1
inactive: Potency [2] | Potency [17] | Potency [3] | Potency [4] | Potency [5] | Potency [6] | Potency [7] | Potency [18] | Potency [9] | Potency [19] | Potency [10] | outcome [11] | Potency [12] | Potency [13] | outcome [14] | outcome [15] | Potency [16]

COC(=O)CCC(=O)OC
inactive: Potency [2] | Potency [17] | Potency [3] | Potency [4] | Potency [5] | Potency [6] | Potency [7] | Potency [8] | Potency [18] | Potency [9] | Potency [19] | Potency [10] | outcome [11] | Potency [12] | Potency [13] | outcome [14] | outcome [15] | Potency [16]

Oc1c(Cl)ccc(Cl)c1Cl
inactive: Potency [1] | Potency [2] | Potency [17] | Potency [3] | Potency [4] | Potency [6] | Potency [8] | Potency [18] | Potency [9] | Potency [19] | Potency [10] | outcome [11] | Potency [12] | Potency [13] | outcome [14] | outcome [15] | Potency [16]

NC(=O)/N=N/C(N)=O
inactive: Potency [1] | Potency [2] | Potency [17] | Potency [3] | Potency [4] | Potency [6] | Potency [7] | Potency [8] | Potency [18] | Potency [9] | Potency [19] | outcome [11] | Potency [13] | outcome [14] | outcome [15] | Potency [16]

Cc1ccccc1C=O
inactive: Potency [1] | Potency [2] | Potency [17] | Potency [3] | Potency [4] | Potency [6] | Potency [7] | Potency [8] | Potency [18] | Potency [9] | Potency [19] | Potency [10] | outcome [11] | Potency [12] | Potency [13] | outcome [14] | outcome [15] | Potency [16]

O=[N+]([O-])c1ccc2nc[nH]c2c1
inactive: Potency [1] | Potency [2] | Potency [3] | Potency [4] | Potency [5] | Potency [6] | Potency [7] | Potency [8] | Potency [9] | Potency [19] | Potency [10] | outcome [11] | Potency [12] | Potency [13] | outcome [14] | outcome [15] | Potency [16]

Cc1ccco1
inactive: Potency [1] | Potency [2] | Potency [3] | Potency [4] | Potency [5] | Potency [6] | Potency [7] | Potency [8] | Potency [18] | Potency [9] | Potency [19] | Potency [12] | Potency [13] | outcome [14] | outcome [15] | Potency [16]

CC(=C/C=C/C(C)=C/C=C/C=C(C)/C=C/C=C(C)/C=C/C(=O)O)/C=C/C(=O)O
inactive: Potency [1] | Potency [2] | Potency [17] | Potency [3] | Potency [4] | Potency [5] | Potency [6] | Potency [7] | Potency [8] | Potency [9] | Potency [10] | outcome [11] | Potency [12] | Potency [13] | outcome [14] | outcome [15] | activation [20] 17%

CCOCC(=O)O
inactive: Potency [2] | Potency [17] | Potency [3] | Potency [4] | Potency [5] | Potency [6] | Potency [8] | Potency [18] | Potency [9] | Potency [19] | Potency [10] | outcome [11] | Potency [12] | Potency [13] | outcome [14] | outcome [15] | Potency [16]

CCCCCCCCCCCCOCC1CO1 (configuration not stated)
inactive: Potency [1] | Potency [2] | Potency [17] | Potency [3] | Potency [4] | Potency [6] | Potency [7] | Potency [8] | Potency [18] | Potency [9] | Potency [19] | Potency [10] | outcome [11] | Potency [12] | Potency [13] | outcome [14] | outcome [15] | Potency [16]
